# Results taken from the supplement of paper PMC6555819.
# Assays:
# Test in all cases: PBM binding z-score (relative to random genomic background probes); higher = stronger binding; sequences stand for … in GC…GCGATTGACAGCGTAGAATGAAGG
# [1] = test system: PPARg:RXRa DBDmut IVT, anti-RXR (DBD mutation: RXRa K156A/R161A, NR concentration 270 nM, RXRa partner concentration 90 nM)
# Outline: (§1)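 Scanned fluorescence from custom Agilent 4×180K protein-binding microarrays was regression-normalized. Binding z-scores use random background probes as reference. Ligand-free nuclear receptor dimers were incubated on the arrays for 1 h and detected with antibodies against each partner (one per run).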
# [2] = test system: PPARg:RXRa IVT, anti-PPARg (NR concentration 270 nM, RXRa partner concentration 90 nM)
# Outline: as §1
# [3] = test system: PPARg DBDmut:RXRa IVT, anti-PPARg (DBD mutation: PPARg1 K132A/R137A, NR concentration 270 nM, RXRa partner concentration 90 nM)
# Outline: as §1
# [4] = test system: PPARg DBDmut IVT, anti-PPARg (DBD mutation: PPARg1 K132A/R137A, NR concentration 270 nM)
# Outline: as §1
# [5] = test system: PPARg homodimer (NR concentration 180 nM)
# Outline: as §1
# [6] = test system: PXR:RXRa (NR concentration 270 nM, RXRa partner concentration 90 nM)
# Outline: as §1
# [7] = test system: PXR homodimer (NR concentration 270 nM)
# Outline: as §1
# [8] = test system: RARa:RXR (NR concentration 270 nM, RXRa partner concentration 90 nM)
# Outline: as §1
# [9] = test system: RARa homodimer (NR concentration 270 nM)
# Outline: as §1
# [10] = test system: RARb:RXRa (NR concentration 270 nM, RXRa partner concentration 90 nM)
# Outline: as §1
Sequence,PBM binding z-score [1],PBM binding z-score [2],PBM binding z-score [3],PBM binding z-score [4],PBM binding z-score [5],PBM binding z-score [6],PBM binding z-score [7],PBM binding z-score [8],PBM binding z-score [9],PBM binding z-score [10]
GGAACGAGGGCATTCGACTTGATAGCATGGCGAT,2.67,2.21,0.442,0.0396,-0.0413,0.499,0.283,-0.119,-0.012,1.6
GCAGACACGTGAAACGCAGGTAACTCAGGGTGGC,-1.12,-0.582,-0.764,-0.343,-2.11,-0.819,-0.73,-0.666,-0.899,-0.551
CAAACTAGGTAACCGGAAGGTCAAAGTCCGCATG,6.68,6.36,1.05,1.34,3.53,3.95,1.57,4.88,1.78,3.35
CCTGCTAGGTCAATGGTTAGCTAAAGCAGCTCGC,4.4,3.57,-0.722,-1.05,0.942,0.745,-0.456,1.29,-0.0432,3.74
TAGCCTAGGTCATGCAGGGGCCAGTATAGAAAGC,1.42,2.59,-0.359,-0.442,1.36,2.18,-0.721,3.39,-0.25,3.85
TAGCCTAGGTCATTCAGGGGCCAGTATCGAAAGC,1.77,2.83,0.988,-0.403,1.28,2.47,0.344,3.36,-0.599,3.67
CATCAAAGTTCAACTAAGGTAACGTAAAGCACGC,0.365,1.94,1.26,1.35,3.92,5.93,5.95,4.5,3.5,5.37
CAAACTAAGTCAAAGGTCAAAGTCGAGCCAACCA,3.49,6.79,1.69,2.86,5.3,6.14,2.15,7.85,3.31,4.95
TCTAGCAGGCCTGAGGGTCACTCAAGAGGTACGG,0.475,-0.212,-2.08,-1.13,0.706,1.92,-0.465,2.85,-0.571,2.12
CTGGAAAGGTCGTGCTCAGGTGAGTATACCAAAC,0.634,1.35,-0.0196,0.149,1.33,3.07,-0.203,4.31,-0.374,3.59
TAGCCTAGGTCTTTGGGCCAGTATAGTACGCATC,-0.223,0.546,-1.01,-0.496,-0.656,-0.782,-0.961,-0.806,-0.737,-0.161
ATCTCTAGGTAACAAGTTCAGTAAAAGAGAGGAC,3.06,3.22,1.24,1.1,1.34,1.67,1.66,1.57,1.54,1.78
CCGACTGGGCCATCAGGTCATTGATATCAACGTT,3.07,3.51,-1.33,-0.437,0.811,1.47,0.46,1.85,-0.257,2.04
TCTTGTAGATAAACAGGAGGTTAAGAAAGATCGA,1.35,0.282,0.991,1.09,0.0399,0.748,-0.0168,1.05,0.379,0.359
TCTATTAGTAGAAGGGCAACCGACGAGTCCGTTT,1.9,0.562,0.63,-0.0614,0.492,0.479,0.325,0.693,0.276,1.36
ATCTCTAGGTAATCAAGTTCAGTGAATGCCGAAC,2.71,2.29,0.964,0.455,0.892,1.95,2,0.799,0.778,1
CTCGAAAGGTCGGATGAGGTGAGTATACGGATAA,0.154,0.983,0.973,-0.0346,0.968,3.55,-0.0327,2.62,0.562,3.32
CCTACTCGGCCATTCAGAGGTCATTGATCATATG,2.23,1.88,0.471,0.672,2.68,4.91,3.38,4.55,1.67,3.27
TCTCGGAGGACACGAAGGTCTGAGCTTTCCAGAG,1.12,-0.0413,-0.829,-1.69,-0.904,-0.33,-0.787,0.107,-1.21,1.46
GCTACAGGGTCAAGGCCAGAGTACGCGTATTGAT,2.54,3.15,-0.313,0.11,2.84,4,0.0658,4.7,0.58,4.59
TCTAGCAAGCCAGAGGGTCACTCAAGAGGTACGG,0.615,-0.0358,-1.2,-1.18,0.24,0.871,-0.204,1.96,-0.908,1.62
ATACCATGGTGATCGTGAGGTCGTTGATACTAAC,-0.0684,0.0915,-0.0138,0.737,0.319,1.75,1.17,1.27,-0.088,0.235
TGAATGAGGTTATAAGATCAGGGCACGTTGCAAA,1.2,2.64,0.65,0.308,0.364,1.19,-0.152,1.77,0.42,1.48
AGTCAAAGCTCACTAGGTAACGTAAGATTCAGCT,1.92,2.79,0.267,-0.313,-0.462,-0.363,-0.294,-0.364,-0.0387,-0.0625
